# Source: PubChem BioAssay (NCATS)
# Several values for one entry are separate records, joined by “and”; a condition that tells them apart may be missing. Identical values can stand only once. Inconclusive results are not listed. Where a call stands in place of a potency, no number is given. Some compounds were tested as several samples or in several runs, with calls that do not always agree. Activity calls are given as the source filed them. Unless noted, calls come from the whole dose curve; as a rule, active = well fitted curve in the direction sought with a large enough effect; inconclusive = small, poorly fitted or top-dose-only effect, or another doubt; inactive = no such curve, though single readings can be large; an effect the other way counts as inactive or inconclusive.
# Columns and labels:
# [1] = Cellular Toxicity (caspase-3) HepG2 (AID 654);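 note: cells exposed to compound for 16 hours before reading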
# Method in brief: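 Caspase 3/7 activation is measured as a luminescence increase (aminoluciferin substrate) after 16 h compound exposure of human hepatocarcinoma HepG2 cells. AC50 values are Hill fits, scaled between DMSO baseline and 100 uM tamoxifen stimulation.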
# [2] = Cellular Toxicity (caspase-3) BJ (AID 658);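 note: cells exposed to compound for 16 hours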
# Method in brief: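 qHTS, BJ fibroblasts, 1000 cells/well; 5 hr preincubation, 16 hr compound, 37 °C; Caspase-Glo 3/7 reagent, 1 hr RT; luminescence. DMSO = 0%, 10 uM staurosporine = 100%. Hill-equation AC50.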
# [3] = Cell Viability - LYMP2-006 (AID 978); note: nearly all actives have a fitted effect of over 60% in size
# Method in brief: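 Cells are seeded at 2500 per well and rested 5 hr at 37 C. Compounds are added across a concentration series for 24 hr at 37 C, after which ATP is quantified by luciferase luminescence.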
# [4] = qHTS assay for small molecule antagonists of peroxisome proliferator-activated receptor delta signaling (AID 588535; active = well fitted inhibition curve with a large enough effect in the signal ratio, with a control signal flat, not every such curve was filed as active; the % refers to the signal ratio;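 for max response: cells co-treated with a PPAR-delta agonist as stimulator during compound exposure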); conditions: HEK293T PPARd-UAS-bla, beta-lactamase FRET ratio, 18 h; 460 nm channel
# Method in brief: (§1)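 Fluorescence from CCF4-loaded GeneBLAzer PPAR-delta-UAS-bla HEK293T cells (2 hrs RT loading) quantified reporter inhibition after an 18 hr, 37 C compound exposure across a titration.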
# [5] = biological target: Peroxisome proliferator-activated receptor delta (Homo sapiens) (UniProt Q03181); assay: as above
# Peroxisome proliferator-activated receptor delta (Homo sapiens), sequence (Q03181 whole entry, looked up): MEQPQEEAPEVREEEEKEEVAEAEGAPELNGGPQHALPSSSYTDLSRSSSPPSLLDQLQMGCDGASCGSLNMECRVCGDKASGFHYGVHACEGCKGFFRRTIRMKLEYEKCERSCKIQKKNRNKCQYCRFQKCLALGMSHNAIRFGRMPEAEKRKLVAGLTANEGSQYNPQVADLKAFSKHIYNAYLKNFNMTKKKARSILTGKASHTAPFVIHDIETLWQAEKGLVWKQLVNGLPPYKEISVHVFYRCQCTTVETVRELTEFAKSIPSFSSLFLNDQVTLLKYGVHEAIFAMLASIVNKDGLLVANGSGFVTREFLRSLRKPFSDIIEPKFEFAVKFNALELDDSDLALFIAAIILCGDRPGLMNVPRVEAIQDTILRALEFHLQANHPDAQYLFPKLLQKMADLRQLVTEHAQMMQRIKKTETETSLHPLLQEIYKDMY
# Method in brief: as §1
# [6] = biological target: Peroxisome proliferator-activated receptor gamma (Homo sapiens) (UniProt P37231); assay: qHTS assay for small molecule antagonists of peroxisome proliferator-activated receptor gamma signaling (AID 588537; active = well fitted inhibition curve with a large enough effect in the signal ratio, with a control signal flat, not every such curve was filed as active; the % refers to the signal ratio;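 note: reporter cells co-stimulated with 50 nM rosiglitazone agonist during compound treatment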)
# Peroxisome proliferator-activated receptor gamma (Homo sapiens), sequence (P37231 whole entry, looked up): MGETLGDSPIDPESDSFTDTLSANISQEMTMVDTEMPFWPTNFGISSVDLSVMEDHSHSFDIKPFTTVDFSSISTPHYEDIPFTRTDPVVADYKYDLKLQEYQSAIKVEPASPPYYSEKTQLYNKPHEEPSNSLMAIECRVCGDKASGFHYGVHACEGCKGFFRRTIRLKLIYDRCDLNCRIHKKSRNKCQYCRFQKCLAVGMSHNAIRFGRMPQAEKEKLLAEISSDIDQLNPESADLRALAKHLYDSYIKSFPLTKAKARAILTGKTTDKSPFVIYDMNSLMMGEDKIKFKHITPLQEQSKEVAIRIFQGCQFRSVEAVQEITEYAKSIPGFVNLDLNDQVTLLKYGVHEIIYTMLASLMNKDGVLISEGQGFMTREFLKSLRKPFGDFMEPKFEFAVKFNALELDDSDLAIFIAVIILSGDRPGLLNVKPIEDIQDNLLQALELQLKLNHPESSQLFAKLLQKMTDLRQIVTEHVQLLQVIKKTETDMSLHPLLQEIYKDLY
# Method in brief: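 Fluorescence at 460 and 530 nm (405 nm excitation) reported beta-lactamase cleavage of CCF4 after 2 h room-temperature loading. HEK293 reporter cells in 1% charcoal/dextran-treated FBS had received compound and rosiglitazone for 16 h.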
# [7] = biological target: Retinoic acid receptor RXR-alpha (Homo sapiens) (UniProt P19793); assay: qHTS assay for small molecule antagonists of retinoid X receptor alpha signaling (AID 588546; active = well fitted inhibition curve with a large enough effect in the signal ratio, with a control signal flat, not every such curve was filed as active; the % refers to the signal ratio;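 note: cells stimulated with 9-cis-retinoic acid as agonist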); conditions: HEK293T RXRa-UAS-bla, beta-lactamase ratio, antagonist mode
# Retinoic acid receptor RXR-alpha (Homo sapiens), sequence (P19793 whole entry, looked up): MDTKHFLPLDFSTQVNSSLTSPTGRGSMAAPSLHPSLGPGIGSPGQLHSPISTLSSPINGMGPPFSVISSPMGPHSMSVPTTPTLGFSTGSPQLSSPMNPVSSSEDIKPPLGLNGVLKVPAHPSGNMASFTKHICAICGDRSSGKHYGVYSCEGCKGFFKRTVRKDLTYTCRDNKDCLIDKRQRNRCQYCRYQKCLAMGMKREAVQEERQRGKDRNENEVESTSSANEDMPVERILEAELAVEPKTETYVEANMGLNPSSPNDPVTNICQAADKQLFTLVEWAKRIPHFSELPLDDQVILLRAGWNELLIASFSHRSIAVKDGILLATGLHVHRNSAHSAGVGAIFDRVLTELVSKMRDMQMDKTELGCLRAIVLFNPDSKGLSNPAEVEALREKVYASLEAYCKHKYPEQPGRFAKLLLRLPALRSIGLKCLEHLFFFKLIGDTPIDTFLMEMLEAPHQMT
# Method in brief: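 Beta-lactamase reporter inhibition, read as CCF4 fluorescence ratio (ex 405, em 460/530 nm) after 2 h at RT. HEK293T UAS-bla cells, 2500/well, were stimulated with 9-cis-RA at 500 or 100 nM final alongside test compound for 18 h at 37 C.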
# [8] = qHTS assay for small molecule activators of the nuclear factor-kappa B (NF-kB) signaling pathway (AID 651749; active = well fitted activation curve with a large enough effect in the signal ratio; the % refers to the signal ratio); conditions: NF-kB-bla ME-180 cells, beta-lactamase FRET ratio, 16 h; stronger effect = higher value
# Method in brief: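 In this qHTS format, compounds acting as activators increase NF-kB-driven beta-lactamase in ME-180 cells, measured as disrupted FRET after 16 hr exposure at 37C and 5% CO2.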
# [9] = Cell Viability - HUV-EC-C (AID 542);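 note: cells exposed to compound for 40 hours; nearly all actives have a fitted effect of over 35% in size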
# Method in brief: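 CellTiter-Glo luminescence measured ATP loss in HUV-EC-C cells (1000/well) after 40 hr compound exposure at 37 °C, in complete culture medium. Concentration-response data were Hill-fitted to give AC50.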
# [10] = Cell Viability - Renal Proximal Tubule (AID 545); conditions: renal proximal tubule cells viability, primary cells of rat origin; at 91.7 µM (top of the series);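 note: cells exposed to compound for 40 hours; nearly all actives have a fitted effect of over 40% in size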
# Method in brief: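 Luminescent ATP signal (CellTiter-Glo) served as the viability read-out after 40 hr compound exposure of freshly isolated rat proximal tubule cells at 37 °C. Concentration-dependent ATP loss was fitted with the Hill equation to give AC50.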
# [11] = Cellular Toxicity (caspase-3) SK-N-SH (AID 661);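 note: cells exposed to compound for 16 hours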
# Method in brief: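 Caspase 3/7 activation was read by luminogenic substrate cleavage after 16 hour treatment of SK-N-SH cells. Signal was scaled between DMSO and 10 uM staurosporine, and concentration-response data were fitted with the Hill equation for AC50.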
# [12] = biological target: Bile acid receptor (Homo sapiens) (UniProt Q96RI1); assay: qHTS assay for small molecule antagonists of farnesoid X receptor signaling (AID 588526; calls by dose curve)
# Bile acid receptor (Homo sapiens), sequence (Q96RI1 whole entry, looked up): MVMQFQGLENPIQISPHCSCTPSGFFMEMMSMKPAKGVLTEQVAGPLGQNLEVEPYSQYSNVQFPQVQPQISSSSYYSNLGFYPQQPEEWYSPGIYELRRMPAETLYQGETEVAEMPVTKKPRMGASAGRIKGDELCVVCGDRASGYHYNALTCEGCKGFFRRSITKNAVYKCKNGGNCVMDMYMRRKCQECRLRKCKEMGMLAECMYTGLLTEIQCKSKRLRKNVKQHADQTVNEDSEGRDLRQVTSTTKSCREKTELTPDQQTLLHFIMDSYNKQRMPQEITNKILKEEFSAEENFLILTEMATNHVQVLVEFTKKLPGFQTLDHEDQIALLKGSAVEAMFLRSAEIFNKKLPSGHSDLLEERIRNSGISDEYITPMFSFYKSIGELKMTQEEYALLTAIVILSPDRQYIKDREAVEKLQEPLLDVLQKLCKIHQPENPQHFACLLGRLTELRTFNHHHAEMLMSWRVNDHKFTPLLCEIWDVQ
# Method in brief: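 Antagonist mode: titrated compounds tested against chenodeoxycholic acid stimulation (normalized to 50 uM CDCA and DMSO) in GeneBLAzer HEK293T cells for 16 h. Beta-lactamase read by CCF4 fluorescence; IC50 from Hill fits.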
# [13] = Cell Viability - LYMP2-004 (AID 966); note: nearly all actives have a fitted effect of over 65% in size
# Method in brief: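 AC50 values come from Hill modelling of concentration-dependent loss of intracellular ATP, measured by CellTiter-Glo luminescence. Human LYMP2-004 lymphoblastoid cells (2500/well) were exposed to compound for 24 h at 37 C.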
# [14] = Cell Viability - LYMP2-012 (AID 982);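 note: cellular ATP by luciferase luminescence where a drop means cytotoxicity; cells exposed to compound for one day before reading; nearly all actives have a fitted effect of over 55% in size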
# [15] = qHTS assay for small molecule disruptors of the mitochondrial membrane potential - 5 hr assay (AID 651755; calls by dose curve; note: nearly all actives have a fitted effect of over 40% in size)
# Method in brief: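 Read-out: ratiometric Mito-MPS fluorescence, green monomer (ex 490/em 535) vs red mitochondrial aggregate (ex 540/em 590). HepG2 cells treated 5 hr at 37C before 30 min dye loading.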
# [16] = qHTS assay to identify small molecules that stimulate interleukin-8 (IL-8) secretion (AID 651758; active = well fitted activation curve with a large enough effect in the signal ratio; the % refers to the signal ratio; note: potency is the fitted concentration of half-maximal effect)
# Method in brief: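 Compounds are added to THP-1 cells (2000 per well) and left 16 hrs at 37 C. A labeled anti-IL-8 antibody pair is then added, and IL-8 secretion is measured by time-resolved FRET after 1-3 hrs at room temperature.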
# [17] = Cell Viability - HepG2 (AID 433; calls by dose curve;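 note: potency is the fitted concentration of half-maximal effect; cells exposed to compound for 40 hours; potency for ATP loss meaning cytotoxicity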); conditions: qHTS
# Method in brief: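 Read-out is luciferase-based quantitation of cellular ATP as a measure of viable HepG2 cells after 40 h treatment at 37 °C. Signal decrease is scaled between DMSO-only and 100 uM tamoxifen controls, with AC50 fitted by the Hill equation.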
# [18] = biological target: Voltage-gated inwardly rectifying potassium channel KCNH2 (Homo sapiens) (UniProt Q12809); assay: qHTS Assay for Small Molecule Inhibitors of the Human hERG Channel Activity (AID 588834);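 note: top concentration of the series differs between compounds; lower thallium flux fluorescence means stronger hERG block; nearly all actives have a fitted effect of over 50% in size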
# Voltage-gated inwardly rectifying potassium channel KCNH2 (Homo sapiens), sequence (Q12809 whole entry, looked up): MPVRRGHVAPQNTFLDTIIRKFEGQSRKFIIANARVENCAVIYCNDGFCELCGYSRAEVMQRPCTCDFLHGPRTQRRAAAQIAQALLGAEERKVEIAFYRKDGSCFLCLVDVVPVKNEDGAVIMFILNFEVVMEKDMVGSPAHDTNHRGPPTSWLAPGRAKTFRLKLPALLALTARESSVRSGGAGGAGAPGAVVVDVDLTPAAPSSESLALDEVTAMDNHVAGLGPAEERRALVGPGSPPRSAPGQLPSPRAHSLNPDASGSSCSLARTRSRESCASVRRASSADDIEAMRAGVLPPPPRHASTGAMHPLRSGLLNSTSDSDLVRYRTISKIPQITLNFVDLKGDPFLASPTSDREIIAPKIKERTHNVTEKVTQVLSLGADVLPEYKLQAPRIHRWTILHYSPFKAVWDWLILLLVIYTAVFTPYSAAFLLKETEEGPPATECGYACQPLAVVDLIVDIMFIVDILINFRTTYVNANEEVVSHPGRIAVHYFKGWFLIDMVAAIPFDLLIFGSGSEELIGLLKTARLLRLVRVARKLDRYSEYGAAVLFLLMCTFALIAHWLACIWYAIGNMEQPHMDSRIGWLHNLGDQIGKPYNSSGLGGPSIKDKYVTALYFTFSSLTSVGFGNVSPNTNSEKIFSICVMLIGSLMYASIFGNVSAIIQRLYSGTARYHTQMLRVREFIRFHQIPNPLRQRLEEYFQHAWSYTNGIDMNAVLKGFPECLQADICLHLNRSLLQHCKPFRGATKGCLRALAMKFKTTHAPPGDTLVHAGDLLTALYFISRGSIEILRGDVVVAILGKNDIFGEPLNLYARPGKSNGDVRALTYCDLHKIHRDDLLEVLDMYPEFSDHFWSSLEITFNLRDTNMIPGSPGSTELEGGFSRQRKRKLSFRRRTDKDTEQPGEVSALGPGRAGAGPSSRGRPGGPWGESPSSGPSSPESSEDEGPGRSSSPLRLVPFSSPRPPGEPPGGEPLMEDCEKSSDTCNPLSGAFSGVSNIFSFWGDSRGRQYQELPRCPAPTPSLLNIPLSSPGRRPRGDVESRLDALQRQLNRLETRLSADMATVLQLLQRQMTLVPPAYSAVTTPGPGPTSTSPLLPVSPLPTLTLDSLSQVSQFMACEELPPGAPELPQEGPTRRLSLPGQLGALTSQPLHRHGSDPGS
# Method in brief: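 Step 1: BacMam hERG transduction of U2OS, 4 hrs RT. Step 2: overnight 37 °C, plate 2000 cells/well, 4 hr. Step 3: FluxOR load, compound 10 min, stimulate, read fluorescence.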
# [19] = Cell Viability - LYMP2-023 (AID 975);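 note: cellular ATP measured by luciferase luminescence as viability proxy; nearly all actives have a fitted effect of over 55% in size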
# Method in brief: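 Intracellular ATP, read by CellTiter-Glo luminescence, reports viability after 24 hr compound exposure at 37 C. 2500 lymphoblastoid cells/well (LYMP2-023) seeded 5 hr beforehand; Hill fits give AC50; positive control tetraoctylammonium bromide.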
# [20] = Cell Viability - LYMP2-003 (AID 965);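 note: cells exposed to compounds for 24 h before reading; nearly all actives have a fitted effect of over 50% in size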
# Method in brief: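 Seed 2500 lymphoblastoid cells/well; incubate 5 hr, 37 C; add compounds; incubate 24 hr, 37 C; add CellTiter-Glo, 30 min RT; read luminescence. AC50 from Hill fit.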
structure (smiles),measurement,setting,value
CC(C)=CCCC(C)CCO (stereo not drawn),outcome,[1],inactive
same,outcome,[2],inactive
same,Potency,[3],inactive
same,max response,[4],6.53% and 29.8%
same,Potency,[5],inactive
same,outcome,[6],inactive
same,max response,[7],-7.24% (inactive) and 2.51% (inactive)
same,activation,[8],0.223% (inactive) and -0.597% (inactive)
Nc1ccc(S(=O)(=O)O)cc1,outcome,[9],inactive
same,"activity change, negative = cytotoxicity",[10],-9.81% (inactive)
same,outcome,[1],inactive
same,outcome,[11],inactive
same,outcome,[12],inactive
same,activation,[8],-0.239% (inactive) and 0.0399% (inactive)
CC1(C)CC(N=C=O)CC(C)(CN=C=O)C1 (stereo not drawn),outcome,[9],inactive
same,Potency,[13],inactive
same,Potency,[14],inactive
same,outcome,[12],inactive
same,outcome,[6],inactive
same,activation,[8],-0.293% (inactive) and -0.0815% (inactive)
Cc1ccc([N+](=O)[O-])cc1N,outcome,[9],inactive
same,outcome,[11],inactive
same,Potency,[13],inactive
same,Potency,[3],inactive
same,Potency,[14],inactive
same,outcome,[12],inactive
same,max response,[4],18.4% and -6.91%
same,Potency,[5],inactive
same,outcome,[6],inactive
same,Potency,[15],inactive
Clc1cc(Cl)c(Cl)c(Cl)c1Cl,outcome,[9],inactive
same,Potency,[3],inactive
same,Potency,[14],inactive
same,max response,[7],-0.48% (inactive) and -22.2% (inactive)
same,Potency,[16],inactive
CCCCC(CC)CN (stereo not drawn),Potency,[17],> 92 µM (inactive)
same,outcome,[9],inactive
same,outcome,[11],inactive
same,max response,[4],-11.9% and 2.89%
same,Potency,[5],inactive
same,outcome,[6],inactive
same,max response,[7],27.8% (inactive) and 7.94% (inactive)
same,Potency,[18],inactive
same,activation,[8],-0.627% (inactive) and -0.116% (inactive)
same,Potency,[16],75 µM (active) and inactive
OCCNCCO,"activity change, negative = cytotoxicity",[10],-1.22% (inactive)
same,Potency,[19],inactive
same,Potency,[3],inactive
same,Potency,[14],inactive
same,max response,[4],0.125% and 53.2%
same,Potency,[5],inactive
same,max response,[7],-2.15% (inactive) and -2.6% (inactive)
same,Potency,[18],inactive
c1ccc2c(c1)[nH]c1ccccc12,outcome,[1],inactive
same,outcome,[2],inactive
same,Potency,[14],inactive
same,max response,[4],-0.442% and 48.8%
same,Potency,[5],inactive
same,outcome,[6],inactive
same,max response,[7],0.549% (inactive) and -19.1% (inactive)
same,Potency,[15],inactive
CCO[Si](CCCN)(OCC)OCC,Potency,[17],> 92 µM (inactive)
same,"activity change, negative = cytotoxicity",[10],-12% (inactive)
same,outcome,[2],inactive
same,Potency,[20],inactive
same,Potency,[3],inactive
same,Potency,[14],inactive
same,outcome,[12],inactive
same,max response,[4],6.45% and -7.95%
same,Potency,[5],inactive
same,outcome,[6],inactive
same,max response,[7],16.1% (inactive) and 0.599% (inactive)
same,activation,[8],-0.737% (inactive) and -1.24% (inactive)
C1OCOCO1,outcome,[2],inactive
same,outcome,[11],inactive
same,Potency,[20],inactive
same,outcome,[12],inactive
same,max response,[4],2.46%
same,Potency,[5],inactive
same,Potency,[18],inactive
same,activation,[8],-1.91% (inactive)
same,Potency,[16],66.8 µM (active)
c1ccc2c(c1)c1cccc3ccc4cccc2c4c31,Potency,[17],> 92 µM (inactive)
same,outcome,[11],inactive
same,Potency,[20],inactive
same,Potency,[19],inactive
same,Potency,[3],inactive
same,outcome,[12],inactive
same,max response,[4],25.2% and 42.4%
same,Potency,[5],inactive
same,max response,[7],-6.5% (inactive) and -1.07% (inactive)
same,activation,[8],2.08% (inactive) and 3.95% (inactive)
same,Potency,[15],inactive
